Reference: PubChem BioAssay (NCATS)
Inconclusive results are not listed. Entries that show only a call come without a potency. A number with no mark means an inactive call. Active and inactive are the calls of the source. Calls come from the whole dose curve; as a rule, active = well fitted inhibition curve with a large enough effect; inconclusive = small, poorly fitted or top-dose-only effect; inactive = flat fitted curve, though single readings scatter.

Assay: P-glycoprotein substrates identified in KB-8-5-11 adenocarcinoma cell line, qHTS therapeutic library screen (AID 1346987); note: nearly all actives have a fitted effect of over 65% in size
Conditions: KB-8-5-11 (P-gp overexpressing) viability, CellTiter-Glo, 72 h; series mostly up to 44.5 µM
Method in brief: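 KB-8-5-11, a colchicine-selected P-gp-overexpressing KB-3-1 subline, was grown without colchicine for the assay. Cells were seeded at 500 cells/well, dosed in concentration-response and incubated 72 h at 37 degree C, 5% CO2. Viability was read by CellTiter-Glo luminescence.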
Potency is the fitted concentration of half-maximal effect.

Question: For C=C1C(=O)O[C@@H]2[C@H]1CCC(C)=C(CCC(=O)O)[C@@]2(C)O, which Potency is on record?
Answer: inactive

Question: With C=CC(=O)Nc1cccc(Nc2nc(Nc3ccc(OCCOC)cc3)ncc2F)c1 as the compound, how does the Potency read?
Answer: 7.31 µM (active)

Question: Which Potency does the source give for CC(=O)OCC(=O)[C@@]12O[C@@H]1C[C@H]1[C@@H]3CC=C4C[C@@H](O)CC[C@]4(C)[C@H]3CC[C@@]12C here?
Answer: inactive

Question: Which Potency does the source give for C=CC(=O)N1CC(N2CCN(C(=O)CNc3cc(C4CC4)c(Cl)cc3O)CC2)C1 here?
Answer: inactive

Question: Which Potency does the source give for O=C(Cc1c(F)cccc1F)Nc1cc(OCc2ccc(Cl)cc2)ccn1 here?
Answer: inactive

Question: Which outcome does the source give for CC1(C)CCC2(C(=O)OC3OC(COC4OC(CO)C(O)C(O)C4O)C(O)C(O)C3O)CCC3(C)C(=CCC4C5(C)CCC(OC6OCC(O)C(O)C6O)C(C)(C)C5CCC43C)C2C1O (stereo not given) here?
Answer: inactive [at 9.29 µM]

Question: For Cc1cccc(N2CCN(C(=O)c3cc(S(=O)(=O)N(C)C)ccc3N3CCCC3)CC2)c1C, which Potency is on record?
Answer: inactive

Question: For C=CC(=O)N1CCC(Oc2cc3c(Nc4ccc(Cl)c(Cl)c4F)ncnc3cc2OC)CC1, which Potency is on record?
Answer: 11.6 µM (active)

Question: For Cn1ncc(Cl)c1-c1cc(C(=O)N[C@H](CN)Cc2ccc(F)c(F)c2)oc1Cl, which Potency is on record?
Answer: 16.4 µM (active)

Question: For COc1cc(C(C)=O)c(OC)c2c1OC(C)(C)C=C2, which Potency is on record?
Answer: inactive

Question: With COc1c(C(C)C)c(O)c(O)c2c1C(OC)[C@H]1OC(=O)[C@@]23CCCC(C)(C)[C@H]13 (stereo not given in full) as the compound, how does the Potency read?
Answer: inactive

Question: For C[C@@H]1O[C@@H](O[C@H]2CC[C@@]3(C)C(CC[C@]4(C)C3CC=C3[C@@H]5CC(C)(C)CC[C@]5(C(=O)O[C@@H]5O[C@H](CO)[C@@H](O)[C@H](O)[C@H]5O)CC[C@]34C)[C@]2(C)CO)[C@H](O)[C@H](O[C@@H]2O[C@H](CO)[C@@H](O)[C@H](O)[C@H]2O)[C@H]1O (stereo not given in full), which activity change, negative = cytotoxicity is on record?
Answer: 3.4% [at 9.29 µM]

Question: Which Potency does the source give for C=C1C(=O)O[C@@H]2/C=C(\C)CC/C=C(/C=O)[C@H](OC)[C@@H](OC(=O)C(C)C)[C@@H]12 here?
Answer: inactive

Question: For COc1ccc(-c2ccc3c(N4CCOCC4C)nc(N4CCOCC4C)nc3n2)cc1CO (stereo not given), which Potency is on record?
Answer: 0.0731 µM (active)

Question: Which Potency does the source give for NC(=O)c1ccccc1Nc1ccnc(Nc2cccc(O)c2)n1 here?
Answer: 8.2 µM (active)
